The text below walks through data of article PMC7862700, “An all-to-all approach to the identification of sequence-specific readers for epigenetic DNA modifications on cytosine”.

Holding throughout (assay): DAPPL (digital affinity profiling via proximity ligation, sequencing); 10 mM Tris-HCl pH 7.5, 50 mM NaCl, 1 mM DTT, 4% glycerol, room temperature, 30 min; GST-TFs on glutathione beads, 16-mer random dsDNA library, 0.1% formaldehyde crosslink after washing; high values mean tight binding
For one test, the target named is T1, ELK1 (Homo sapiens, UniProt P19419 1-428).
T1 sequence: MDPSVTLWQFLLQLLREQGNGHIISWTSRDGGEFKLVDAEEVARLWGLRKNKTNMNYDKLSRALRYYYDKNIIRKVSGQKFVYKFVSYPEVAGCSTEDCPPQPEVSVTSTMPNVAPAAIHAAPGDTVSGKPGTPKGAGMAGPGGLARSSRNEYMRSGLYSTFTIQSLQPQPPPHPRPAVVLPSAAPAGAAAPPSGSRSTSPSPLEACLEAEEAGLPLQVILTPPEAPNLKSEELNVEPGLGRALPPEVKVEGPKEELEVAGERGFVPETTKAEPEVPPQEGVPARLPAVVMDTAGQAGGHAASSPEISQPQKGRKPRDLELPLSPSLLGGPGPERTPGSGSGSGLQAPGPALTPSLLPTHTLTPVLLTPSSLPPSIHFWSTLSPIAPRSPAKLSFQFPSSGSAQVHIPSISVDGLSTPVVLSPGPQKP
The conditions noted are these: protein: recombinant; tags: N-terminal GST; dsDNA, one strand shown. Put shortly: (§1)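 Each value of binding signal is a hexamer's read frequency for a factor divided by the same hexamer's frequency in the tag-only sample. Barcoded, bead-captured GST fusions of human transcription factors made in yeast were pooled with that sample and incubated with 200 nmole of a random double-stranded 16-mer DNA library in Tris/NaCl/DTT/glycerol buffer at room temperature for 30 min. Washing, 0.1% formaldehyde crosslinking, proximity ligation, PCR and Illumina NextSeq500 sequencing followed.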

For another test, the target named is T2, GABPA (Homo sapiens, UniProt Q06546 1-454).
T2 sequence: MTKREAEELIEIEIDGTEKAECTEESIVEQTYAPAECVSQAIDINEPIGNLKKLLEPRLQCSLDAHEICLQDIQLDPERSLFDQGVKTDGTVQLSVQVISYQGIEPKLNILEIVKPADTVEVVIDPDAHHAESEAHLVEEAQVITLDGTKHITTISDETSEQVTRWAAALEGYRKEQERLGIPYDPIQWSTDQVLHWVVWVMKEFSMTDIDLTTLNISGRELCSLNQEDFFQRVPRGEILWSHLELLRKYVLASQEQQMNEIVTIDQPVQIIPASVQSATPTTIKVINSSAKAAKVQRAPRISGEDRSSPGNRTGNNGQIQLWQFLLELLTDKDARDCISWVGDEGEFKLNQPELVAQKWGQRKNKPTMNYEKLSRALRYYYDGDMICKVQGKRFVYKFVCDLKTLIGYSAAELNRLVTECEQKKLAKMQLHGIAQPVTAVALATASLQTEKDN
The conditions noted are these: protein: recombinant; tags: N-terminal GST; dsDNA, one strand shown. Put shortly:
as §1

The next test deals with ELF1 (Homo sapiens, UniProt P32519 1-619). The conditions noted are these: protein: recombinant; tags: N-terminal GST; dsDNA, one strand shown. Put shortly: as §1
Chain of ELF1 (P32519 whole entry): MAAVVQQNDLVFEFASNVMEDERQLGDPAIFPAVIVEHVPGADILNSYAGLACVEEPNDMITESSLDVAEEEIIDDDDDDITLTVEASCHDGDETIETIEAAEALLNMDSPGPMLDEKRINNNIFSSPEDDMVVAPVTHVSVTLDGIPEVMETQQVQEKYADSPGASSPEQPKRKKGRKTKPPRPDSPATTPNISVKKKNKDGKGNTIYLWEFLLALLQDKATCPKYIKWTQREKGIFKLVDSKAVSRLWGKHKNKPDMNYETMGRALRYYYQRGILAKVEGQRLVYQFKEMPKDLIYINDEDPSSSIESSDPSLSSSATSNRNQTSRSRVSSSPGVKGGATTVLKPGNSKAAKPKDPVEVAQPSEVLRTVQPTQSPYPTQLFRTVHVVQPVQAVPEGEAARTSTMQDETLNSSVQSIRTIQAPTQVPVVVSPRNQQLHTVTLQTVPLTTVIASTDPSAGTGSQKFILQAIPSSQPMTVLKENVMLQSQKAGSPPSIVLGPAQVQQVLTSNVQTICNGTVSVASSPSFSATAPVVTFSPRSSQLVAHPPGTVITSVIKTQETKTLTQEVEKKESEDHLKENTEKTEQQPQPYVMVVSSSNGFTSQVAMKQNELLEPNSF
The target of the next test is T3, ELK3 (Homo sapiens, UniProt P41970 1-407).
T3 sequence: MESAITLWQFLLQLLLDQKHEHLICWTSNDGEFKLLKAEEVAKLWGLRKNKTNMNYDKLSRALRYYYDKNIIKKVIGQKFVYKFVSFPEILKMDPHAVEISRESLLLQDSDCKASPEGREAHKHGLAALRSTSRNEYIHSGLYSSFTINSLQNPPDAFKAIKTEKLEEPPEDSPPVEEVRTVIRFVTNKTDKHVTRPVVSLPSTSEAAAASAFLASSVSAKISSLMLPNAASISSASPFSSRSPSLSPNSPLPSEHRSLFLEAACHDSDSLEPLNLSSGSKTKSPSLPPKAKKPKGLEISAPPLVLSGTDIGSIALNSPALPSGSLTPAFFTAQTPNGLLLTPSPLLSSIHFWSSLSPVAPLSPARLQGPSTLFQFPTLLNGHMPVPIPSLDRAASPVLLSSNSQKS
Particulars: protein: recombinant; tags: N-terminal GST; dsDNA, one strand shown. Put shortly:
as §1

The target of another test is HSF1 (Homo sapiens, UniProt Q00613 1-529). Particulars: protein: recombinant; tags: N-terminal GST; chain copies: 3; dsDNA, one strand shown. Put shortly: as §1
Chain of HSF1 (Q00613 whole entry): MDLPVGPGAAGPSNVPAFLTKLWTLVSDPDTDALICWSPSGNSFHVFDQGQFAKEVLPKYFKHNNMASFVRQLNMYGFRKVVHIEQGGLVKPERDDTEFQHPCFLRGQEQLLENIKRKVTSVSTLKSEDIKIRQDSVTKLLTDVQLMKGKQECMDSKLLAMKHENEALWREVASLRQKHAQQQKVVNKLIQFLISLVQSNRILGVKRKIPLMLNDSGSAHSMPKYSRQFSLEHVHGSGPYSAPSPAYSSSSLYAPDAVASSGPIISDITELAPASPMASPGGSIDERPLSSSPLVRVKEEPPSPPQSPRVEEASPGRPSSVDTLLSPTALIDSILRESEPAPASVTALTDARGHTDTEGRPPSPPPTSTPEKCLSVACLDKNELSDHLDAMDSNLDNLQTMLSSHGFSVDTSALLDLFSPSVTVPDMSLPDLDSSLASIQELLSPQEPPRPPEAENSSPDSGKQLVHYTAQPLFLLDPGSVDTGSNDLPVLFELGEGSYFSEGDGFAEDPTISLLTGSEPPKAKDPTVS
The target of the next test is T4, SPIC (Homo sapiens, UniProt Q8N5J4 1-248).
T4 sequence: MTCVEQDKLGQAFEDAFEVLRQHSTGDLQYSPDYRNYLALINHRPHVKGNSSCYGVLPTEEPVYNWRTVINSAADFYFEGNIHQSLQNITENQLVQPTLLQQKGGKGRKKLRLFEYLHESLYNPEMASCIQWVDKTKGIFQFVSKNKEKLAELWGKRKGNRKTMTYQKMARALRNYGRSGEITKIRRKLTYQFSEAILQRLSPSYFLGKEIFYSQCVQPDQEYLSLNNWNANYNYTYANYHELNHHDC
The conditions noted are these: protein: recombinant; tags: N-terminal GST; dsDNA, one strand shown. Put shortly:
as §1

For a further test, the target named is T5, ELK4 (Homo sapiens, UniProt P28324-2 1-405).
T5 sequence: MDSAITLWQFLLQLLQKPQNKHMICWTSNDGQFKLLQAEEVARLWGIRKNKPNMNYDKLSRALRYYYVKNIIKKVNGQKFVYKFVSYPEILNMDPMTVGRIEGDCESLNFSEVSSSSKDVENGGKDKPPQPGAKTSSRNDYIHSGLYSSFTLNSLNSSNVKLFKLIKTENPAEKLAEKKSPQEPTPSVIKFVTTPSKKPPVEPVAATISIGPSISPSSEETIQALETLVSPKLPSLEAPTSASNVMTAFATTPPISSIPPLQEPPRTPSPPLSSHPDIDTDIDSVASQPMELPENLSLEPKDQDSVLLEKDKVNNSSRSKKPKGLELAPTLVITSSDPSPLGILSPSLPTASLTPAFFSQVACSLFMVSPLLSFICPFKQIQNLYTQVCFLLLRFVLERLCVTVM
Particulars: protein: recombinant; tags: N-terminal GST; dsDNA, one strand shown. Put shortly:
as §1

In another test the target is T6, ETV2 (Homo sapiens, UniProt O00321 1-342).
T6 sequence: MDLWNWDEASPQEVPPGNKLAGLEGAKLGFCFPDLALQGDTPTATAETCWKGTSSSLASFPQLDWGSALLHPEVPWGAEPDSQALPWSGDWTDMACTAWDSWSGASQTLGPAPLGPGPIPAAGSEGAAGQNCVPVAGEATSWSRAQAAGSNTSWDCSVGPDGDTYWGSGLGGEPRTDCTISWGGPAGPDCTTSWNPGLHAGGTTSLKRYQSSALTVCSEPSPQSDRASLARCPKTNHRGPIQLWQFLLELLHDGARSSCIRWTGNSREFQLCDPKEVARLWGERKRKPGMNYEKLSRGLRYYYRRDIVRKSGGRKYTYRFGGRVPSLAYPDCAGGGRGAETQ
The conditions noted are these: protein: recombinant; tags: N-terminal GST; dsDNA, one strand shown. Put shortly:
as §1

In another test the target is CRX (Homo sapiens, UniProt O43186 1-299). Particulars: protein: recombinant; tags: N-terminal GST; dsDNA, one strand shown. Put shortly: as §1
Chain of CRX (O43186 whole entry): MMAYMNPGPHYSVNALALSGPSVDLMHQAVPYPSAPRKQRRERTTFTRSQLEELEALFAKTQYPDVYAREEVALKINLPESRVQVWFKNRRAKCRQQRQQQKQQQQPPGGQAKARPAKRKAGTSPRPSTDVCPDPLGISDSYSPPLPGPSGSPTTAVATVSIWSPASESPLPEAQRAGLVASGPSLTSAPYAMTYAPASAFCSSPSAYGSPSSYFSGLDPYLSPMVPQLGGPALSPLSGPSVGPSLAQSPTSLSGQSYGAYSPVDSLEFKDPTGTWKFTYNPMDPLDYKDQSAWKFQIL
The target in the next test is T7, ERF (Homo sapiens, UniProt P50548 1-548).
T7 sequence: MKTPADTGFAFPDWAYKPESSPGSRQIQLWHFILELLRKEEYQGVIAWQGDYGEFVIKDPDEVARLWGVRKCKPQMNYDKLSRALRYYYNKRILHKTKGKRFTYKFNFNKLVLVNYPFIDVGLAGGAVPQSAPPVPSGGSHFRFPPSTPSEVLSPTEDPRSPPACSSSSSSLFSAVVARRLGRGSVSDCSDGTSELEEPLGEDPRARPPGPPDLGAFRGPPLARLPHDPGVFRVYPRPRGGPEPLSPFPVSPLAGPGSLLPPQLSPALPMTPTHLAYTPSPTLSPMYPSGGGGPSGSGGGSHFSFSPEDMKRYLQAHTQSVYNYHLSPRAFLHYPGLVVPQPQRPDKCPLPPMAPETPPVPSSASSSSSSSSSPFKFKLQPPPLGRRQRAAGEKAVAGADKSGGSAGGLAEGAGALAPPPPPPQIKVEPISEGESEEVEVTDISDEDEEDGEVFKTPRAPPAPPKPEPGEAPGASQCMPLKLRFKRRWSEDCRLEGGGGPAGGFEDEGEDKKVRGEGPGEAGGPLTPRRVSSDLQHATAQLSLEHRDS
Particulars: protein: recombinant; tags: N-terminal GST; dsDNA, one strand shown. Put shortly:
as §1

The target in a further test is T8, SPDEF (Homo sapiens, UniProt O95238 1-335).
T8 sequence: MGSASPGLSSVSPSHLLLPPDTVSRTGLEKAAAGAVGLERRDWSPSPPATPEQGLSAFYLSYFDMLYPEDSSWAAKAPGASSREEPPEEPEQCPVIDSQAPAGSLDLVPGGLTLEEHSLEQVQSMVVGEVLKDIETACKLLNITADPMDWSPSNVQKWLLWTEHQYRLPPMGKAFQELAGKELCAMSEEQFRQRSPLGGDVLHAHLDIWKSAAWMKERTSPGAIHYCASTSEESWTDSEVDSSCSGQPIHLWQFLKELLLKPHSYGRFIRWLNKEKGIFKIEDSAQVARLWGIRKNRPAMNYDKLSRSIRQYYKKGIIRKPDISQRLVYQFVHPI
The conditions noted are these: protein: recombinant; tags: N-terminal GST; dsDNA, one strand shown. Put shortly: as §1

For another test, the target named is T9, ETV7 (Homo sapiens, UniProt Q9Y603 1-341).
T9 sequence: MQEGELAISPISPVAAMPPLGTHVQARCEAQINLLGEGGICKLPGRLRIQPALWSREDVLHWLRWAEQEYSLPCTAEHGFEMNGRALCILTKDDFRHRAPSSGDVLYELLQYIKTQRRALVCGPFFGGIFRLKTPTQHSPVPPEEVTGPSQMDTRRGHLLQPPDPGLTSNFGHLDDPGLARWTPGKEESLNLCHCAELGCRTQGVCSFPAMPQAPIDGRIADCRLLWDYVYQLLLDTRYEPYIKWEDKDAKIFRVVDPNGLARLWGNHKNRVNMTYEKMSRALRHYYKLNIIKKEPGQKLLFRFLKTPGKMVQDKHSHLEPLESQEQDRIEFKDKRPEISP
The conditions noted are these: protein: recombinant; tags: N-terminal GST; dsDNA, one strand shown. Put shortly: as §1

In the next test the target is T10, ETV3 (Homo sapiens, UniProt P41162-2 1-143).
T10 sequence: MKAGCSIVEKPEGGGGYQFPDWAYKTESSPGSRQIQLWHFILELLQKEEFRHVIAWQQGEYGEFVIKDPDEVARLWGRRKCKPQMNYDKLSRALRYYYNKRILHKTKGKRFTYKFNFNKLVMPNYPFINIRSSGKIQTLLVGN
The conditions noted are these: protein: recombinant; tags: N-terminal GST; dsDNA, one strand shown. Put shortly:
as §1

CGCGAA: the binding signal with ELK1 is 1.04 fold enrichment (6-mer frequency, TF over GST control); with GABPA, 1.01 fold enrichment (6-mer frequency, TF over GST control); in the test with ELF1, 1.03 fold enrichment (6-mer frequency, TF over GST control); with ELK3, 1.05 fold enrichment (6-mer frequency, TF over GST control); in the test with HSF1 it was 1.76 fold enrichment (6-mer frequency, TF over GST control); with SPIC, 1.02 fold enrichment (6-mer frequency, TF over GST control). Besides, the binding signal in the test with ELK4 was 1.08 fold enrichment (6-mer frequency, TF over GST control); with ETV2, 1.11 fold enrichment (6-mer frequency, TF over GST control); in the test with CRX, 1.05 fold enrichment (6-mer frequency, TF over GST control); with ERF it was 1.01 fold enrichment (6-mer frequency, TF over GST control); in the test with SPDEF, 1.01 fold enrichment (6-mer frequency, TF over GST control); with ETV7, 1.1 fold enrichment (6-mer frequency, TF over GST control). Also, in the test with ETV3, the binding signal was 1.01 fold enrichment (6-mer frequency, TF over GST control).
